“And” between values parts separate entries of the source, which are not always exact repeats. Identical values can stand only once. Records with an inconclusive call do not appear. Where a call stands in place of a potency, no number is given. Values without a mark were called inactive. The source made the active and inactive calls. Calls follow the shape of the dose curve; as a rule, active = well fitted cell-killing curve with a large enough effect in the repeat runs; inconclusive = weak or mixed curves, or effect the other way; inactive = flat fitted curve, though single readings scatter.
assay: qHTS assay to identify small molecule agonists of the TGF-beta/Smad signaling pathway - cell viability counter screen (AID 1346829); settings: SBE-bla HEK293T viability, CellTiter-Glo luminescence, 5 h; series mostly up to 76.8 µM; also: nearly all actives have a fitted effect of over 45% in size; as to activity change, negative = cytotoxicity: top concentration of the series differs between compounds
Source text: National Center for Advancing Translational Sciences [NCATS]
NIH Chemical Genomics Center [NCGC]
U.S. Environmental Protection Agency [EPA]
National Institutes of Environmental Health Sciences [NIEHS]
National Toxicology Program [NTP]
U.S. Food and Drug Administration [FDA]
Transforming growth factor beta (TGF-beta) superfamily consists of a large number of structurally related dimeric proteins that act as hormones or local mediators in regulating a wide range of biological functions. This superfamily includes TGF-betas themselves, the bone morphogenetic proteins (BMPs) and the activins. These ligands induce oligomerization of serine/threonine receptor kinases and phosphorylate the cytoplasmic signaling molecules of Smad protein family. CellSensor SBE-bla HEK 293T cell line (Life Technologies, Carlsbad, CA), responsive to TGF-beta was used to screen Tox21 10K compound library for identification of agonists/antagonists of the Smad signaling pathway. This cell line contains a beta-lactamase reporter gene under control of the Smad binding element (SBE) stably integrated into HEK 293T cells. Also cytotoxicity of the compounds was tested in parallel by measuring the cell viability using CellTiter-Glo assay system in the same wells.
Tox21 Assay Protocol Summary:
SBE-bla HEK 293T cells were dispensed at 4,000/well in 6 uL of assay medium into black wall/clear-bottom 1536-well plates using a Multidrop Combi (ThermoFisher Scientific, Waltham, MA) dispenser. After the assay plates were incubated at 37 C and 5% CO2 for an overnight, 23 nL of compounds dissolved in DMSO, positive controls or DMSO only was transferred to the assay plate by a Pintool station (Kalypsys, San Diego, CA). The assay plates were incubated at 37 C and 5% CO2 for 5 hr. One uL of LiveBLAzer B/G FRET substrate (Life Technologies) was added using a Flying Reagent Dispenser (FRD, Aurora Discovery, San Diego, CA) and the plates were incubated at room temperature for 2 hr. Fluorescence intensity (405 nm excitation, 460 nm and 530 nm emissions) was measured using an Envision plate reader (PerkinElmer, Shelton, CT). For cytotoxicity read, 4 uL of CellTiter-Glo reagent (Promega Corporation, Madison, WI) was added to each well of the assay plates using FRD. After 30min incubation at room temperature, the luminescence intensity was measured using ViewLux plate reader (PerkinElmer).
Potency is read from the fitted curve at half-maximal effect.

SMILES | Potency | activity change, negative = cytotoxicity
Nc1cc(S(=O)(=O)O)cc2cc(S(=O)(=O)O)cc(O)c12 | inactive | –
COC(=O)[C@H]1[C@H]2C[C@@H]3c4[nH]c5cc(OC)ccc5c4CCN3C[C@H]2C[C@@H](OC(=O)c2cc(OC)c(OC)c(OC)c2)[C@@H]1OC | inactive | –
c1cnc2cc3c(cc2n1)C1CNCC3C1 | inactive | –
CCN(CC)C(=S)SSC(=S)N(CC)CC | inactive | –
CC(C)C(=O)c1c(C(C)C)nn2ccccc12 | inactive | –
c1ccc2cc3c(ccc4ccccc43)cc2c1 | inactive | –
CCC(CO)(CO)COCC(CC)(CO)CO | inactive | –
CCCCCCC(O)CCCCCCCCCCC(=O)O (stereo not given) | inactive | –
CC(COc1ccccc1)N(CCCl)Cc1ccccc1 (stereo not given) | inactive | –
Cc1ccnc2c1NC(=O)c1cccnc1N2C1CC1 | inactive | –
CN1C(=O)c2ccc([N+](=O)[O-])cc2C1=O | inactive | –
CCCCOCCOC(=O)c1ccccc1C(=O)OCCOCCCC | inactive | –
CC(C)(c1ccccc1)c1ccc(Nc2ccc(C(C)(C)c3ccccc3)cc2)cc1 | inactive | –
CC(C(O)c1ccc(O)cc1)N1CCC(Cc2ccccc2)CC1 (stereo not given) | inactive | –
CCn1cc(C(=O)O)c(=O)c2cc(F)c(N3CCNC(C)C3)c(F)c21 (stereo not given) | inactive | –
CCC(C)(C)C(=O)O[C@H]1C[C@@H](C)C=C2C=C[C@H](C)[C@H](CC[C@@H]3C[C@@H](O)CC(=O)O3)[C@H]21 | inactive | –
NCCCCCC(=O)O | inactive | –
CCCN[C@H]1CCc2nc(N)sc2C1 | inactive | –
C=CC(=O)OCCCCCCOC(=O)C=C | inactive | –
CN(C)c1ccc2nc3ccc(=[N+](C)C)cc-3sc2c1 | inactive | –

SMILES | Potency | activity change, negative = cytotoxicity
CC(=O)Nc1ccc(C(=O)CCl)cc1 | inactive | –
Cc1cc(Cc2cc(C)cc(C(C)(C)C)c2O)c(O)c(C(C)(C)C)c1 | 43.9 µM (active) and 54.9 µM (active) | –
CC[C@H]1CN2CCc3cc(OC)c(OC)cc3[C@@H]2C[C@@H]1C[C@H]1NCCc2cc(OC)c(OC)cc21 | inactive | –
Clc1ccc2c(c1)C(N1CCNCC1)=Nc1ccccc1O2 | inactive | –
CCCCCCCCCCCCCCCCCl | – | 1.73% [at 15.8 µM]
COC(=O)c1cccc(C(=O)OC)c1 | inactive | –
Cc1occc(=O)c1OC(=O)C(C)C | inactive | –
O=c1n(CC2CO2)c(=O)n(CC2CO2)c(=O)n1CC1CO1 (stereo not given) | inactive | –
CCOc1ccc2c(c1)C(C)=CC(C)(C)N2 | inactive | –
C=CS(=O)(=O)O | inactive | –
C#CC(C)(CC)OC(=O)c1ccccc1C(=O)O (stereo not given) | inactive | –
COc1ccc(Cc2cnc(N)nc2N)cc1OC | inactive | –
O=Nc1ccc(Nc2ccccc2)cc1 | inactive | –
O=C1CC2(CCCC2)CC(=O)N1CCCCN1CCN(c2ncccn2)CC1 | inactive | –
c1cc(C(c2ccc(OCC3CO3)cc2)C(c2ccc(OCC3CO3)cc2)c2ccc(OCC3CO3)cc2)ccc1OCC1CO1 (stereo not given) | inactive | –
CC(C)(C)c1ccccc1 | inactive | –
COc1nc(C)nc(Cl)c1NC1=NCCN1 | inactive | –
O=Cc1ccc(Cl)cc1 | inactive | –
CO[Si](OC)(OC)c1ccccc1 | inactive | –
C/C=C/c1ccc(OCC)c(O)c1 | inactive | –

Source: PubChem BioAssay (Tox21)
